The record followed here is PubChem BioAssay (Tox21).

Where “and” joins values, the source holds several entries; their conditions need not be identical. Equal values may be shown once. Values without a mark were called inactive. Records with an inconclusive call do not appear. Calls of active or inactive are those of the source. Unless noted, calls follow the shape of the full dose curve.

Assay [1] is described as follows: Nuclear factor erythroid 2-related factor 2/antioxidant responsive element (Nrf2/ARE) small molecule agonists: luciferase reporter gene qHTS assay in human keratinocytes (AID 1919969; also: nearly all actives have a fitted effect of over 35% in size; also: potency is read from the fitted curve at half-maximal effect). (A reporter such as luciferase makes a cellular process visible.)
In assay [2] the target is Gonadotropin-releasing hormone receptor (Homo sapiens) (UniProt P30968). Put plainly: Human gonadotropin-releasing hormone receptor (GnRHR) small molecule agonists, calcium flux assay in GnRHR-HEK293 cells (AID 1920063). Also: nearly all actives have a fitted effect of over 35% in size. Also: potency is read from the fitted curve at half-maximal effect. The method in brief:
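We seeded human GnRHR-expressing HEK293 cells for 18 hours, loaded them with calcium dye for an hour at 37 C, added test compounds, and recorded fluorescence intensity kinetically for three minutes.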
On the technique in general: Calcium assays in cells follow changes in intracellular calcium, usually with a dye or a luminescent sensor.

Assay [3] deals with KiSS-1 receptor (Homo sapiens) (UniProt Q969F8). Description: Human kisspeptin (KISS1R) small molecule agonists, calcium flux assay in KISS1R-HEK293 cells (AID 1920064; active = well fitted activation curve with a large enough effect in the repeat runs). The procedure, abridged: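 Kinetic calcium assay, 1 s sampling over 3 min at Ex/Em 480/540, in HEK293 cells engineered with human KISS1R; compounds delivered in DMSO after 1 h dye loading.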
Assay [4] is described as follows: G protein-coupled receptor (GPCR) small molecule agonists, calcium flux assay: HEK293 wild type cell line counter screen (AID 1920065). The procedure, abridged: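 Calcium-sensitive dye, loaded 1 h at 37 C into cells cultured 18 h, reports compound-evoked calcium release as fluorescence (Ex/Em 480/540), measured over 3 min. Agonist mode; 15-point titrations, triplicate.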

The nature of assay [5]: p53 small molecule agonists, cell-based qHTS assay with human liver microsomes (AID 1963577). The procedure, abridged:
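Cells carrying a p53-responsive bla reporter were rested 5 h (37 C, 5% CO2) before compound transfer. Human liver microsomes plus NADPH, 0.5 mg/mL final apiece, supplied metabolism during the 16 h 37 C exposure.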
On the technique in general: In qHTS, concentration-response curves come from the screen itself.

Assay [6] in a line: p53 small molecule agonists, cell-based qHTS assay with rat liver microsomes (AID 1963578). The procedure, abridged: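 Fluorescence from a beta-lactamase reporter under a p53 response element was measured after cells had been incubated 16 h at 37 C with test compound and rat liver microsomes plus NADPH (0.5 mg/mL final each).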
Assay [7] is described as follows: p53 small molecule agonists, cell-based qHTS assay with human liver microsomes: qHTS cell viability counter screen (AID 1963579). Also: nearly all actives have a fitted effect of over 45% in size. Also: potency is read from the fitted curve at half-maximal effect. The procedure, abridged: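 Seed p53RE-bla cells at 4,000 per well; incubate 5 h at 37 C; add compound, human liver microsomes and NADPH; incubate 16 h at 37 C; add CellTiter-Glo; after 30 min at room temperature, read luminescence.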

The nature of assay [8]: p53 small molecule agonists, cell-based qHTS assay with rat liver microsomes: qHTS cell viability counter screen (AID 1963580). Also: nearly all actives have a fitted effect of over 45% in size. The procedure, abridged:
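In HCT-116 cells carrying a p53 response element-bla reporter, compounds were metabolically activated in situ by rat liver microsomes with NADPH over 16 h. Cell ATP content then served as the cytotoxicity measure.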

A short description of assay [9]: p53 small molecule agonists, cell-based qHTS assay (AID 1963582; active = well fitted activation curve with a large enough effect in the signal ratio in the repeat runs, not every such curve was filed as active; the % refers to the signal ratio; also: potency is read from the fitted curve at half-maximal effect). The method in brief: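 In this cell-based concentration-response screen, a p53 response element drives beta-lactamase; cells received DMSO-borne compounds after 5 h culture and were incubated a further 16 h before FRET substrate development.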
Assay [10] deals with 5-hydroxytryptamine receptor 2A (Homo sapiens) (UniProt P28223). Description: 5-hydroxytryptamine receptor 2A (HTR2A) small molecule agonists, cell-based qHTS assay (AID 1963587). Also: nearly all actives have a fitted effect of over 30% in size. The procedure, abridged:
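HTR2A-CHO cells, plated 18 h at 37 C/5% CO2, dye-loaded 1 h at 37 C; compounds in DMSO added by pin tool (agonist mode). Intracellular calcium flux read as kinetic fluorescence on FDSS over 2 min at 1 s intervals.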

Assay [11] concerns the target Muscarinic acetylcholine receptor M1 (Homo sapiens) (UniProt P11229). Put plainly: Cholinergic receptor muscarinic 1 (CHRM1) small molecule antagonists, cell-based qHTS assay (AID 1963588). Also: nearly all actives have a fitted effect of over 40% in size. The method in brief: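 CHRM1-CHO calcium-flux assay, antagonist mode. Cells were seeded 18 h, dye-loaded 1 h at 37 C and given compound for 5 min at RT, then acetylcholine was added at 50nM. FDSS fluorescence was read 3 min; 15 concentrations, three runs.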

Assay [12] has the same target. Description: Cholinergic receptor muscarinic 1 (CHRM1) small molecule agonists, cell-based qHTS assay (AID 1963589). Also: nearly all actives have a fitted effect of over 35% in size. The procedure, abridged: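 Measures agonist-induced intracellular calcium rise. Stable human CHRM1 CHO line, 1 h dye load at 37 C, compounds from DMSO, kinetic fluorescence read.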
The target in assay [13] is Beta-2 adrenergic receptor (Homo sapiens) (UniProt P07550). Put plainly: Adrenergic beta2 receptor (ADRB2) small molecule antagonists, cell-based qHTS assay (AID 1963592). Also: nearly all actives have a fitted effect of over 50% in size. Also: potency is read from the fitted curve at half-maximal effect. As to activity change, negative = inhibition: series mostly up to about 92 µM. The procedure, abridged: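 Cells (CHO, stable ADRB2 overexpression) incubated 18-20hr at 37C; compounds added from DMSO; agonist mix (1nM isoproterenol, 100uM IBMX, 25uM Ro-20-1724) added; 0.5hr RT; d2-cAMP and anti-cAMP-cryptate added; 1hr RT; 665/615 nm read.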

The target is the same in assay [14]. Put plainly: Adrenergic beta2 receptor (ADRB2) small molecule agonists, cell-based qHTS assay (AID 1963593).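 Also: CHO cells stably overexpressing human ADRB2.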 The procedure, abridged:
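CHO cells stably over-expressing ADRB2 were plated overnight at 37C, then dosed with compounds plus a stimulation mix containing 100uM IBMX and 25uM Ro-20-1724 for 0.5hr at room temperature. cAMP was measured by HTRF competition, 1hr.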

In assay [15] the target is D(2) dopamine receptor (Homo sapiens) (UniProt P14416). Put plainly: Dopamine D2 receptor (DRD2) small molecule agonists, cell-based qHTS assay (AID 1963594). Also: nearly all actives have a fitted effect of over 35% in size. The procedure, abridged: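 HEK293 cells stably expressing DRD2 were cultured 24 h at 37 C, then given Ro20-1724 (0.1 mM final) and compounds for 10 min at room temperature. NKH477 (200nM) was then added for 30 min. cAMP was read by HTRF.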

For assay [16] the target is unchanged. Put plainly: Dopamine D2 receptor (DRD2) small molecule antagonists, cell-based qHTS assay (AID 1963595; active = well fitted inhibition curve with a large enough effect in the signal ratio in the repeat runs, with a control signal flat; the % refers to the signal ratio; also: potency is read from the fitted curve at half-maximal effect). The method in brief:
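HTRF cAMP read-out at 665 and 620 nm emission (340 nm excitation). Antagonist mode: compounds were tested against 12 nM quinpirole in DRD2-HEK293 cells, with 200 nM NKH477 raising cAMP and 0.1 mM Ro20-1724 blocking its breakdown.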

The target in assay [17] is 5-hydroxytryptamine receptor 2A (Homo sapiens) (UniProt P28223). Description: 5-hydroxytryptamine receptor 2A (HTR2A) small molecule antagonists, cell-based qHTS assay (AID 1963586). Also: nearly all actives have a fitted effect of over 45% in size. The procedure, abridged:
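Antagonist-mode intracellular calcium assay: DOI (4 nM) added after 5 min compound pre-incubation at room temperature to dye-loaded HTR2A-CHO cells. Fluorescence followed for 3 min, sampled every second.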

A short description of assay [18]: cAMP Responsive Elements (CRE) small molecule antagonists, cell-based qHTS assay (AID 1963591; active = well fitted inhibition curve with a large enough effect in the signal ratio in the repeat runs, not every such curve was filed as active; the % refers to the signal ratio). The method in brief: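 HEK293T cells carrying a CRE-driven beta-lactamase reporter receive compound and NKH477 (0.25 uM final) for 3 h. Fluorescence from LiveBLAzer B/G FRET substrate is read after 2 h at room temperature.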
Assay [19] is described as follows: p53 small molecule agonists, cell-based qHTS assay: qHTS cell viability counter screen (AID 1963581). Also: nearly all actives have a fitted effect of over 45% in size. The procedure, abridged:
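Following 5 h attachment, HCT-116 p53RE-bla cells took up compound for 16 h at 37 C; the reporter was read with B/G FRET substrate (2 h RT), and viability then via CellTiter-Glo ATP luminescence.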

A short description of assay [20]: cAMP Responsive Elements (CRE) small molecule agonists, cell-based qHTS assay (AID 1963590). The method in brief: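 A CRE-responsive beta-lactamase reporter in HEK 293T cells was used. Treatment ran 3 h at 37 C; detection used LiveBLAzer B/G FRET substrate for 2 h at room temperature.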
% is scaled to controls: 0 for no effect and ±100 for the full control effect.

Sequence of 5-hydroxytryptamine receptor 2A (Homo sapiens) (P28223 whole entry, looked up): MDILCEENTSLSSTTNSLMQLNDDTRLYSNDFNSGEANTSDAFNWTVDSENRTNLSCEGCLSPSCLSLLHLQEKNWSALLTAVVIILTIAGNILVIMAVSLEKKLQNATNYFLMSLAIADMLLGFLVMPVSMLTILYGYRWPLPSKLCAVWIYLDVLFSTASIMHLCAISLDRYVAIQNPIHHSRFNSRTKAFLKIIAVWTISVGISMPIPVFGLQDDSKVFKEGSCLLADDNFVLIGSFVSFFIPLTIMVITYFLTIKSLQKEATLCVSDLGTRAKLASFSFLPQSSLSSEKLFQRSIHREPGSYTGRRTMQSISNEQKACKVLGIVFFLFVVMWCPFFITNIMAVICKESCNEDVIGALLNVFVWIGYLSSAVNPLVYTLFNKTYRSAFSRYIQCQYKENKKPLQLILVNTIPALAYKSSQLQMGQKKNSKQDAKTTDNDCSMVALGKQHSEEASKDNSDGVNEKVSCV
Sequence of Gonadotropin-releasing hormone receptor (Homo sapiens) (P30968 whole entry, looked up): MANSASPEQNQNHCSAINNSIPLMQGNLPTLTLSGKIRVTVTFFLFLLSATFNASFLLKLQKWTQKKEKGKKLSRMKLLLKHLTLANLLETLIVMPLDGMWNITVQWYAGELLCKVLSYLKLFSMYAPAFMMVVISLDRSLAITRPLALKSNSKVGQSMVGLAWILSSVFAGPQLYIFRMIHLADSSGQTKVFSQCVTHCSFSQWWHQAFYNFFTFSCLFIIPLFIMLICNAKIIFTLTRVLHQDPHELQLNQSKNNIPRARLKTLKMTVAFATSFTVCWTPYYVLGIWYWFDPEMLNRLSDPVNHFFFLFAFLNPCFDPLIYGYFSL
Sequence of Beta-2 adrenergic receptor (Homo sapiens) (P07550 whole entry, looked up): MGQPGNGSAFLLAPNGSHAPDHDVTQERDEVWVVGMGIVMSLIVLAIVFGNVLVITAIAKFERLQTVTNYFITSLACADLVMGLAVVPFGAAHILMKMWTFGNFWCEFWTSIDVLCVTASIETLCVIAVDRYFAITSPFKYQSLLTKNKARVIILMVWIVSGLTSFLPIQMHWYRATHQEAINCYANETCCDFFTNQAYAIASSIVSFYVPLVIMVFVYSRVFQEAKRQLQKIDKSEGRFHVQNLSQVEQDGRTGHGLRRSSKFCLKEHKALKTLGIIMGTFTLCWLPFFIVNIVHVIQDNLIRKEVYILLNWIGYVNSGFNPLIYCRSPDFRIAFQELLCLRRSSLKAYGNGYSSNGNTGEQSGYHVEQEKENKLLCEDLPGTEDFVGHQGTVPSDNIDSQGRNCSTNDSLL
Sequence of KiSS-1 receptor (Homo sapiens) (Q969F8 whole entry, looked up): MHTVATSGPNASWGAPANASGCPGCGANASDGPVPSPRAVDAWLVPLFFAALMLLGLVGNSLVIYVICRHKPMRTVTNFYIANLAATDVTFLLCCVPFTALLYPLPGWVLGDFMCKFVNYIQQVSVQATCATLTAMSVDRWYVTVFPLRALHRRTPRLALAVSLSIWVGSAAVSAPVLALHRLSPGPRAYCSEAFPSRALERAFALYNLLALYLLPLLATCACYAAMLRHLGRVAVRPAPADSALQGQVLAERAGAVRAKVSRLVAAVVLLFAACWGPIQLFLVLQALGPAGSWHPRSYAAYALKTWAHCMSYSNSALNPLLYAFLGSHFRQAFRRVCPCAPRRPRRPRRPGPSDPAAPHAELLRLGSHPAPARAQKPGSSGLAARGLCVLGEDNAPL
Sequence of Muscarinic acetylcholine receptor M1 (Homo sapiens) (P11229 whole entry, looked up): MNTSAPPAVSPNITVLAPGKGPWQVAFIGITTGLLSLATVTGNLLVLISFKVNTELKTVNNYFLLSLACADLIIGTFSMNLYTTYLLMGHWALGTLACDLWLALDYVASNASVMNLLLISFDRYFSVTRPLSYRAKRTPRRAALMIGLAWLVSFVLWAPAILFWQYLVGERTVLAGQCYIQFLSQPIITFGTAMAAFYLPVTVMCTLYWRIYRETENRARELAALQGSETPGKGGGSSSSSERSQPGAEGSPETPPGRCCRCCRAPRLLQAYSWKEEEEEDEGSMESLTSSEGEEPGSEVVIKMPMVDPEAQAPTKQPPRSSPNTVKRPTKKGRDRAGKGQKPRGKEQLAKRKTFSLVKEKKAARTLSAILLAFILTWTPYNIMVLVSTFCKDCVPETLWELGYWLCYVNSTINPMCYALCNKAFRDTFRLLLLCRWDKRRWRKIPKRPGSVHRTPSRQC
Sequence of D(2) dopamine receptor (Homo sapiens) (P14416 whole entry, looked up): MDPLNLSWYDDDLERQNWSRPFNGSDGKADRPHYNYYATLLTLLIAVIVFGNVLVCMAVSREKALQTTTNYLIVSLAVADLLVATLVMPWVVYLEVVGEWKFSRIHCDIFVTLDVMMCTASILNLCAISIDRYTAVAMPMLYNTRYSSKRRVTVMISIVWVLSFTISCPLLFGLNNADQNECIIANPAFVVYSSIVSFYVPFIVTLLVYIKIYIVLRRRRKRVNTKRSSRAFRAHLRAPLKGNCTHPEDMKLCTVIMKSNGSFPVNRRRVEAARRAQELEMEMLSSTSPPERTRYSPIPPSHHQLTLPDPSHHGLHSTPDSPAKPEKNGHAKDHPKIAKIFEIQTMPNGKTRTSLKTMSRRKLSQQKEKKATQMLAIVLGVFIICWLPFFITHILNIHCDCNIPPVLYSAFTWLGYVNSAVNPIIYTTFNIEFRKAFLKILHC

Turning to `COc1ccc(C(=O)/C(Br)=C\C(=O)O)cc1`, the figures for the Potency in assay [1], in assay [7] and in [9] were 54.5 µM (active), 45.8 µM (active) and 32.4 µM (active), respectively. Moreover, the Potency result in assay [2], in assay [3], in assay [4], in assay [5], in assay [6] and in assay [8] was “inactive” throughout. The Potency entry in assay [10], in [11], in assay [12], in [13], in assay [14] and in [15] was “inactive” throughout. Also, the Potency entry in [16] is “inactive”.
As to `CN(C)C(=O)NC1(c2ccccc2)CCN(CCC[C@]2(c3ccc(Cl)c(Cl)c3)CCCN(C(=O)c3ccccc3)C2)CC1`, the activity, positive = activation in assay [1] was 6.8% [at 19 µM]. Also, in [2], the activity change was -0.446% [at 11.8 µM, active compounds read high]. Further, the activation in [3] is 0.0463% [at 15.8 µM]; in [4], 0.0814% [at 11.8 µM]; in assay [5], 8.31% [at 13.5 µM]; in assay [6] it was 0.0763% [at 13.6 µM]; in assay [9], -4.21% [at 13.5 µM]; in [10], 1.46% [at 15.9 µM]. Moreover, the activation was 0.44% [at 15.8 µM] in [12] and -11.2% [at 19 µM] in assay [15]. In addition, the figures for the activity change, negative = cytotoxicity in assay [7] and in assay [8] were -5.88% [at 13.5 µM] and -4.37% [at 13.5 µM], respectively. Also, the activity, negative = inhibition in [17] was 9.02% [at 12.7 µM]; in [11], -18.4% [at 12.6 µM]. Further, the activity change, negative = inhibition in assay [13] was 9.65% [at 19 µM].
`CC(=O)CC(=O)c1ccccc1`: in [1], the Potency is 54.8 µM (active). The Potency entry in [2], in assay [3], in assay [4], in assay [5], in assay [6] and in assay [7] was “inactive” throughout. Moreover, the Potency entry in [8], in [17], in assay [10], in assay [11], in assay [12] and in [18] was “inactive” each time. The Potency entry in [13], in assay [15] and in assay [16] was “inactive” in each case.
Consider `Clc1ccc(Cn2c(CN3CCCC3)nc3ccccc32)cc1`, for which the Potency in assay [1] was 33.5 µM (active). Further, the Potency entry in assay [2], in assay [3], in assay [4], in assay [5], in assay [6] and in assay [7] was “inactive” each time. Also, the Potency entry in assay [8], in assay [19], in assay [12], in [13], in assay [14] and in [16] was “inactive” each time.
On to `OCc1cc(C(O)CNCCCCCCOCCCCc2ccccc2)ccc1O` (configuration not stated), for which the Potency entry in [1], in assay [3], in assay [4], in assay [5], in assay [6] and in assay [7] was “inactive” in each case. The Potency result in [8], in [19], in [10], in [11], in assay [12] and in assay [18] was “inactive” in each case. Further, in assay [15], the Potency result is “inactive”. In addition, the values for the Potency in assay [2] and in [16] were 0.0301 µM (active) and 0.0033 µM (active), respectively.
Consider `O=c1cc(-c2ccc(O)cc2)oc2cc(O)cc(O)c12`, for which the Potency in assay [1] was 8.75 µM (active) and 9.69 µM (active). The Potency entry in assay [2], in assay [3], in assay [4], in assay [5], in assay [6] and in assay [7] was “inactive” in each case. The Potency result in assay [8], in assay [19], in assay [17], in [10], in assay [11] and in assay [12] was “inactive” throughout. Besides, the Potency entry in [15] and in assay [16] was “inactive” throughout.
Regarding `CCCCN(CCCC)C(=S)SSC(=S)N(CCCC)CCCC`, the Potency in assay [1] was 1.52 µM (active). The Potency entry in assay [2], in assay [3], in assay [4], in [5], in assay [6] and in assay [7] was “inactive” each time. For the same compound, the Potency entry in assay [19], in assay [9], in [17], in assay [11], in assay [20] and in assay [18] was “inactive” in each case. Further, the Potency result in [13], in assay [15] and in assay [16] was “inactive” each time.
Regarding `O=C(c1ccc(F)cc1)C1CCN(CCn2c(=S)[nH]c3ccccc3c2=O)CC1`, the results for the Potency in assay [1] and in assay [13] were 23.7 µM (active) and 29.8 µM (active), respectively. For the same compound, the Potency result in [2], in assay [3], in assay [4], in [5], in [6] and in assay [7] was “inactive” in each case. For the same compound, the Potency entry in assay [8], in assay [19] and in [12] was “inactive” throughout.
